# Screening data deposited in PubChem BioAssay by National Center for Advancing Translational Sciences (NCATS).
# This is a sample that favours compounds with a hit; in the whole collection about 7% have one here.
# D3 antag – blocks the human D3 dopamine receptor; 360,000 tested, 2.5% active; max response, negative = inhibition, %; P35462; D3R cells, DiscoveRx beta-arrestin luminescence, antagonist mode; hits give low values; in the data active = max response below about -50%; inconclusive = no clear call, values can overlap the other calls
# Target sequence (P35462 whole entry, looked up): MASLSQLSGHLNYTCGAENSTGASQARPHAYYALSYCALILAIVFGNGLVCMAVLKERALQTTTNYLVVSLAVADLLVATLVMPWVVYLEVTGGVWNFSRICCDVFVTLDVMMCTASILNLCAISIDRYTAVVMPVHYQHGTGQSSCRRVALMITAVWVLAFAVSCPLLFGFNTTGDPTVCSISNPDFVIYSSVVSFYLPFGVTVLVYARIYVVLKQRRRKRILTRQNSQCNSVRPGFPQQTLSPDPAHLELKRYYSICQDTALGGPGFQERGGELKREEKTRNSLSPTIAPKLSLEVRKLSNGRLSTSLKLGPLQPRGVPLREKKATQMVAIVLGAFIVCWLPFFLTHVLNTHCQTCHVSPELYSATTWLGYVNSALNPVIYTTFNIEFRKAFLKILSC
#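 Cells expressing the human receptor were seeded at 1500 cells/well, incubated overnight at 37 degrees C in 5% CO2, then exposed to library compounds with dopamine controls for 90 minutes at 37 degrees C before luminescent detection.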
# D3 ag – activates the human D3 dopamine receptor. P35462. AID 652048. D3R DiscoveRx beta-arrestin cells, luminescence, 90 min. 410,000 tested, 0.58% active. max activation, %; in the data active = max activation above about 30%
#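 Agonist-mode cell screen: cells plated at 1500/well and incubated overnight at 37 °C, then exposed to library compounds for 90 min at 37 °C. Detection reagent was added for 30–60 min at room temperature, and luminescence was read.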
# IL1B secr inh – inflammasome signaling inhibition, IL-1 beta readout. 360,000 tested, 4.7% active. activity change, % at 57.5 µM. THP-1 LPS/ATP IL-1B secretion, AlphaLISA, 16 h; hits give low values; in the data active = activity change below about -50%; inconclusive = mostly about -30% to -49%
#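 Secreted IL-1B measured by AlphaLISA bead assay after 16 h compound exposure of THP-1 cells; compounds (final up to 57.5 uM) added 1 h before LPS (250 ng/mL) and ATP (1.25 mM) stimulation; lower signal means less secretion.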
# ATXN viability – viability counter-screen for ATXN expression inhibitors; S2 cells (HEK-293 line with an ATXN2-luciferase reporter) viability, CellTiter-Fluor protease fluorescence, 24 h; Potency, µM (top dose mostly 56.7 µM), most hits filed as cytotoxic; 400,000 tested, 0.49% active; AID 651635; note: nearly all actives have a fitted effect of over 40% in size
# ATXN2 expr inh – ATXN2 expression inhibition; 360,000 tested, 0.72% active; HEK-293 ATXN2-luciferase reporter, luminescence, 24 h; Potency, µM (top dose mostly 57 µM), actives largely listed as inhibitors; note: nearly all actives have a fitted effect of over 55% in size
#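 qHTS (up to 57 uM final) was run with 24 h compound exposure of reporter cells at 37 °C. Each well was multiplexed: SteadyGlo luminescence measured ATXN2-luciferase expression after a fluorogenic Gly-Phe-AFC viability readout (25 uM final).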
# a7 integrin act – activates integrin-mediated alleviation for muscular dystrophy; AID 624291; 350,000 tested, 0.064% active; Potency, µM (top dose mostly 38.3 µM), hits mostly activators; alpha7betagal myoblasts, beta-gal FDG fluorescence, 48 h; note: nearly all actives have a fitted effect of over 60% in size
#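 Alpha7betagal+/- myoblasts (passage 13) were plated 16-24 hr, then exposed to compounds (1:260 dilution of DMSO stock) for 48 hours at 37C. After MPER lysis, β-galactosidase reporter activity was read as FDG fluorescence (ex 480/em 540) after 30 minutes.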
# SK-N-SH 3D tox – reduced viability of SK-N-SH 3D spheroids, orthogonal test; shares compounds with ATXN2 expr inh; SK-N-SH 3D spheroid viability, PI/Hoechst imaging, 72 h; Potency, µM (series often up to 30.7 µM), most hits filed as inhibitors; 65 tested, 70% active; AID 1347135
# SJ-GBM2 3D tox – lowers viability of SJ-GBM2 3D spheroids; 65 tested, 80% active; SJ-GBM2 3D spheroid viability, PI/Hoechst imaging, 72 h; shares compounds with ATXN2 expr inh; AID 1347136; Potency, µM (top dose mostly 30.7 µM), actives largely listed as inhibitors
# Daoy spheroid – kills Daoy spheroids in orthogonal 3D test. shares compounds with ATXN2 expr inh. 65 tested, 50% active. Daoy 3D spheroid viability, PI/Hoechst imaging, 72 h. Potency, µM (titrated, usually from 30.7 µM), hits mostly inhibitors
# TC32 3D caspase – TC32 spheroid caspase-3/7 activation, orthogonal screen; shares compounds with ATXN2 expr inh; TC32 3D spheroids, caspase-3/7 fluorescence imaging, 24 h; Potency, µM (doses to about 30.7 µM), most hits filed as inhibitors; 65 tested, 30% active; AID 1347138
# TC32 spheroid – reduced viability of TC32 3D spheroids, orthogonal test | Potency, µM (highest dose often 30.7 µM), usual class: inhibitors | TC32 3D spheroid viability, PI/Hoechst imaging, 72 h | shares compounds with ATXN2 expr inh | 65 tested, 60% active
# MG63 spheroid – kills MG-63 (6-TG R) spheroids in orthogonal 3D test | shares compounds with ATXN2 expr inh | MG-63 (6-TG R) 3D spheroid viability, PI/Hoechst imaging, 72 h | Potency, µM (titrated, usually from 30.7 µM), usual class: inhibitors | 65 tested, 50% active | AID 1347140
# RD 3D tox – RD 3D spheroid viability loss. AID 1347141. Potency, µM (doses to about 30.7 µM), usual class: inhibitors. 65 tested, 50% active. shares compounds with ATXN2 expr inh. RD rhabdomyosarcoma 3D spheroid viability, PI/Hoechst imaging, 72 h
# Hits are given with their value; n = inactive; u = inconclusive; x = no result shown. Unless noted, calls come from the whole dose curve; as a rule, active = well fitted curve in the direction sought with a large enough effect; inconclusive = small, poorly fitted or top-dose-only effect, or another doubt; inactive = no such curve, though single readings can be large; an effect the other way counts as inactive or inconclusive.
SMILES,D3 antag,D3 ag,IL1B secr inh,ATXN viability,ATXN2 expr inh,a7 integrin act,SK-N-SH 3D tox,SJ-GBM2 3D tox,Daoy spheroid,TC32 3D caspase,TC32 spheroid,MG63 spheroid,RD 3D tox
CCOc1cc(N2CCC(O)CC2)ccc1Nc1ncc2c(n1)N(C)c1ccccc1C(=O)N2C,x,x,x,x,n,x,u,n,n,n,n,n,u
COc1cc(C(C)=O)ccc1OCCCN1CCC(c2noc3cc(F)ccc23)CC1,x,n,x,n,n,x,u,4.1µM,16µM,n,n,13µM,14µM
COC(=O)Nc1nc2ccc(C(=O)c3ccc(F)cc3)cc2[nH]1,x,x,x,x,n,x,1µM,0.91µM,u,u,2µM,u,u
C[C@]1(c2nc3c(C(N)=O)cccc3[nH]2)CCCN1,x,x,x,x,n,x,4.6µM,4.1µM,u,n,u,u,n
CC(=O)c1ccc(S(=O)(=O)N2CCCC(N(C)CCc3ccccc3)C2)cc1 (centres undefined),n,n,n,n,n,n,x,x,x,x,x,x,x
O=C(c1cn(C2CCCN(Cc3cc(Cl)ccc3O)C2)nn1)N1CCCCC1 (centres undefined),x,x,x,n,x,x,x,x,x,x,x,x,x
CC(C)C[C@H](NC(=O)[C@H](Cc1ccccc1)NC(=O)c1cnccn1)B(O)O,x,n,x,50µM,0.027µM,x,0.01µM,0.016µM,0.032µM,0.18µM,0.018µM,0.081µM,0.011µM
CCn1ncc(/C=N/O)c1C,n,n,n,n,n,n,x,x,x,x,x,x,x
